Reference: PubChem BioAssay (NCI)
This is part of a sample that, as a whole, favours compounds with a hit. Of some 83,000 tested, about 20% had one in any assay.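 Negative percent growth values reflect cell death: -40 means 40% of the cells present at the start died, and -100 means all died.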 Values without a mark were called inactive. Calls of active or inactive are those of the source. Rule for the calls: active = growth percent below 10; inactive = the rest.

Key:
Test in all cases: NCI-60 one-dose screen, 48 h (100 = growth as untreated, 0 = no growth, -100 = all killed)
Conditions in all cases: 10 µM unless noted
[1] = system: NCI-H23 lung
[2] = system: NCI-H226 lung
[3] = system: NCI-H322M lung
[4] = system: HOP-62 NSCLC
[5] = system: NCI-H460 lung
[6] = system: HOP-92 NSCLC
[7] = system: NCI-H522 lung
[8] = system: A549/ATCC NSCLC
[9] = system: 786-0 renal
[10] = system: COLO 205 colon

SMILES	growth [1]	growth [2]	growth [3]	growth [4]	growth [5]	growth [6]	growth [7]	growth [8]	growth [9]	growth [10]
O=C1Nc2cc(Cl)ccc2/C1=C/c1ccc(N2CCOCC2)s1	109%	92.9%	101%	99.4%	112%	89.4%	101%	103%	88.5%	95.1%
COc1ccc2c(c1)NC(=O)CN2c1nc(NC2CC2)nc2ccccc12	12.4%	65.7%	40.7%	31.7%	2.27% (active)	3.22% (active)	-11.9% (active)	20.8%	19.6%	-18.9% (active)
COc1cc(-c2csc(NC(=O)Nc3ccc(Cl)cc3Cl)n2)cc(OC)c1OC	42.7%	43.8%	30.8%	38.7%	10.3%	44%	21.4%	25.5%	33%	36.5%
CCCCCCCCCCCCCCCCCCOc1cccc(CCOP(=O)(O)OCC[N+](C)(C)C)c1	96.3%	95.3%	105%	72.2%	60.7%	72.9%	72%	84.9%	91.2%	97.4%
O=C1C2=C(C(=O)c3c(O)ccc(O)c31)N(c1cccnc1)Cc1ccccc1O2	-5.92% (active)	19.2%	23.9%	-3.72% (active)	7.48% (active)	-89.9% (active)	-77.9% (active)	31.6%	-86.7% (active)	-60.9% (active)
NC(C(=O)O)C(O)c1ccc(OCc2ccccc2)c(OCc2ccccc2)c1 (stereo not given)	96.3%	99.2%	109%	88.7%	108%	73.8%	93.5%	93.4%	98.7%	106%
O=c1cc(C2NCCc3c2[nH]c2ccccc32)c2c(ccc3ccccc32)o1 (stereo not given)	79.6%	77%	62.7%	82.4%	48.1%	41%	62.4%	67.9%	59.1%	65.3%
O=C(Nc1cc(C(F)(F)F)cc(C(F)(F)F)c1)Nc1ccc(OCc2nnc(-c3ccc(Cl)cc3)o2)c(F)c1	-5.96% (active)	6.03% (active)	19.3%	10.3%	6.63% (active)	-11.9% (active)	-22.8% (active)	10.5%	15.1%	-84.7% (active)
COc1ccc2c(c1)C=CC(C#N)N2C(=O)c1ccccc1 (stereo not given)	26.4%	61.6%	53.9%	34.6%	5.09% (active)	34%	1.91% (active)	21.2%	23.4%	-43.7% (active)
CCC(=O)Oc1ccc2c(c1)CC[C@@H]1[C@@H]2CC[C@]2(C)C[C@H](OC(=O)CC)C[C@@H]12	79.1%	99.9%	92.6%	64.1%	62.6%	62.8%	32.1%	71.5%	67.9%	118%
CCCCNC(=O)NS(=O)(=O)c1ccc(N2N=C(c3ccc(C)cc3C)CC2c2ccc(OC)cc2)cc1 (stereo not given)	65.4%	86.7%	90.6%	92%	48.3%	75.1%	54.4%	38.4%	61.3%	93.5%
CC1=NN2C(=NC3=C(CCC/C3=C\c3ccc(Cl)cc3)C2c2ccc(Cl)cc2)S1 (stereo not given)	97.8%	101%	104%	115%	101%	77.9%	83.3%	87%	97.2%	109%
O=S(=O)(NCCCNc1nccc(-c2c(-c3ccc(F)c(O)c3)nc3sccn23)n1)c1ccc(Cl)cc1	80%	104%	98.6%	96.6%	86.3%	74.3%	57.5%	76.9%	110%	42.6%
CCSc1nnc(NC(=O)Cc2ccc(Cl)cc2)s1	99.1%	104%	112%	102%	123%	89.4%	107%	106%	100%	108%
CC1(C)OC2COC3(C(=O)O)OC(C)(C)OC3C2O1 (stereo not given)	97.8%	99.9%	98.6%	91.2%	103%	98.3%	90.2%	95.5%	104%	98.8%
CCn1cc(C(=O)O)c(=O)c2cc(F)c(N3CCN(S(=O)(=O)c4ccc(OC)c(OC)c4)CC3)cc21	99.6%	95.9%	102%	100%	108%	91.5%	90.6%	105%	99.5%	99.3%
CCOC(=O)CC/C(C)=N\Nc1ccc([N+](=O)[O-])cc1	99.5%	67.9%	77.3%	63.2%	27.1%	89.8%	38.8%	24.4%	72.9%	34.7%
CN(C)C/C=C/C(=O)Nc1cc2c(Nc3ccc(F)c(Cl)c3F)ncnc2cc1OCCOC(F)F	26.6%	25.1%	1.96% (active)	20.6%	36.6%	-53.7% (active)	-25.7% (active)	21.8%	0.67% (active)	20.1%
Cc1ccc(C2=NN(c3ccc(S(N)(=O)=O)cc3)C(c3cn(-c4ccccc4)nc3-c3ccccc3)C2)cc1 (stereo not given)	93.8%	97.8%	101%	105%	38.9%	27.7%	75.2%	65%	109%	101%
COc1cccc(-c2nc3sccn3c2-c2ccnc(NCCCNS(=O)(=O)c3ccc(F)cc3)n2)c1	16.2%	13.7%	64.7%	82.4%	40.3%	61.5%	14%	41.6%	44.1%	17.1%
CCCCCCCN(CCCCCCC)C(=N)c1ccc(OC)c2ccccc12	-70.2% (active)	-73.1% (active)	-89% (active)	-85.9% (active)	-92% (active)	-86.6% (active)	-75.2% (active)	-83.7% (active)	-90.7% (active)	-73% (active)
Cc1ccc(C(=O)c2sc3nc4c(cc3c2N)CCCC4)c(C)c1	35.1%	60.1%	29.5%	39.6%	14%	27.4%	-0.883% (active)	19.2%	35.2%	3.68% (active)
O=S(=O)(NCCNc1nccc(-c2c(-c3ccccc3)nc3sccn23)n1)c1ccc(O)cc1	50.3%	46%	58.2%	58.9%	21.4%	61.3%	65.4%	32.2%	64.1%	28.5%
C=C1C(=O)O[C@H]2[C@H]1CC/C(COC(=O)NCc1ccc(OC)cc1)=C\CC[C@@]1(C)O[C@@H]21	74.2%	64.5%	84.6%	67.5%	77.7%	63.3%	-55.5% (active)	69.1%	15.6%	-17.7% (active)
Cc1cc(-c2ccccc2)c(C)n1Cc1ccc(Cl)cc1	65.8%	71.3%	68.1%	55.4%	20.8%	54.2%	37.5%	33.7%	47.8%	38.2%
CC(=O)Nc1ccc(S(=O)(=O)N2C(=O)CCC2C(=O)Nc2ccccc2)cc1 (stereo not given)	38.5%	46.9%	38%	30.3%	15.1%	-5.79% (active)	27.5%	21.3%	26.2%	12.1%
